Data: the supplement of paper PMC13380429
Values without a mark were called inactive.

Tested on: Vero E6 infected with SARS-CoV-2
Assay: inhibition of SARS-CoV-2 cytopathic effect; higher = more antiviral protection, active = above 15
Conditions: 48 h

Row | SMILES | inhibition of SARS-CoV-2 cytopathic effect (1 nM) [%] | inhibition of SARS-CoV-2 cytopathic effect (8.33 nM) [%] | inhibition of SARS-CoV-2 cytopathic effect (100 nM) [%] | inhibition of SARS-CoV-2 cytopathic effect (833.33 nM) [%] | inhibition of SARS-CoV-2 cytopathic effect (10000 nM)
1 | Cc1cc(Nc2ncc(Cl)c(Nc3ccccc3S(=O)(=O)C(C)C)n2)c(OC(C)C)cc1C1CCNCC1 [ceritinib] | -0.41 | 1.21 | 2.17 | -2.36 | 58.8% (active)
2 | CC[N+](CC)(CC(=O)Nc1c(C)cccc1C)Cc1ccccc1 [denatonium-benzoate] | -0.9 | -3.36 | -2.46 | -1.56 | -0.4%
3 | c1cc(-c2cnn3cc(-c4ccc(OCCN5CCCCC5)cc4)cnc23)ccn1 [dorsomorphin] | -2.38 | -0.08 | 2.59 | -0.64 | -2.57%
4 | O=C1Nc2ccccc2C2(CCN(CCc3ccc(C(F)(F)F)cc3)CC2)O1 | -1.89 | -4.51 | -1.41 | -2.49 | -3.73%
5 | COc1ccc(CCN(C)CCc2ccc(OC)c(OC)c2)cc1OC | 0.34 | 3.91 | 0.58 | 4.35 | 3.64%
6 | CC(C)(F)C[C@H](N[C@@H](c1ccc(-c2ccc(S(C)(=O)=O)cc2)cc1)C(F)(F)F)C(=O)NC1(C#N)CC1 [odanacatib] | -3.88 | -4.52 | -3.49 | -1.8 | 0.04%
7 | O=C(Nc1cc(C(F)(F)F)cc(C(F)(F)F)c1)c1cc(Cl)ccc1O [IKK-2-inhibitor-V] | -4.92 | -2.65 | 1.55 | 10.7 | 4.63%
8 | OCCNCCCOc1cccc(Cl)c1Cl | 1.41 | 0.45 | 1.26 | 0.42 | -19.6%
9 | CC(C)NC(=O)N1CC[C@H](NC2=Nc3cc(F)ccc3N(CC(F)F)c3ccc(Cl)cc32)C1 | 2.37 | 0.15 | 3.33 | 8.12 | -0.57%
10 | CONC(=N)c1ccc(-c2ccc(-c3ccc(C(=N)NOC)cc3)o2)cc1 [pafuramidine] | -0.94 | 1.16 | -0.24 | 0.72 | 2.7%
11 | CCn1c(O)nnc1-c1ccc(Cl)cc1 [5-(4chlorophenyl)-4-ethyl-2,4-dihydro-3H-1,2,4-triazol-3-one] | -1.14 | -2.31 | -1.83 | 0.79 | 0.03%
12 | CCC[C@H](N[C@@H](C)C(=O)N1[C@H](C(=O)O)C[C@@H]2CCCC[C@@H]21)C(=O)O [perindoprilat] | 4.13 | -0.1 | 3.43 | 0.42 | -3.18%
13 | COc1cccc(OC)c1-c1cc(C(=O)N[C@@H](CC(C)C)C(=O)O)nn1-c1ccnc2cc(Cl)ccc12 | 2.48 | 1.4 | -0.45 | -0.64 | -0.46%
14 | CCN1CCN(C(=O)N[C@@H](C(=O)N[C@@H]2C(=O)N3C(C(=O)O)=C(CSc4nnnn4C)CS[C@H]23)c2ccc(O)cc2)C(=O)C1=O [cefoperazone] | -0.37 | -0.65 | 0.99 | 3.89 | 2.57%
15 | CN(C)C(=O)c1cc2cnc(Nc3ccc(N4CCNCC4)cn3)nc2n1C1CCCC1 [ribociclib] | -0.57 | -0.13 | -0.03 | -3.73 | -7.22%
16 | CCCCCCOc1cc2c(cc1N(C)c1ncc(C(=O)O)cn1)C(C)(C)CCC2(C)C | -1.61 | 3.1 | 3.71 | 4.08 | 5.06%
17 | CC(C)[C@H](NS(=O)(=O)c1ccc(-c2ccc(Br)cc2)cc1)C(=O)O | 0.82 | 0.67 | -0.06 | 0.69 | 1.89%
18 | CCN1CCC[C@H]1CNC(=O)c1c(O)c(Cl)cc(Cl)c1OC [raclopride] | -5.41 | -4.22 | -1.29 | -2.68 | -0.07%
19 | CCCCC1=NC2(CCCC2)C(=O)N1Cc1ccc(-c2ccccc2-c2nnn[nH]2)cc1 [irbesartan] | -1.49 | -0.93 | 0.89 | 1.9 | 0.85%

Row | SMILES | inhibition of SARS-CoV-2 cytopathic effect (1 nM) [%] | inhibition of SARS-CoV-2 cytopathic effect (8.33 nM) [%] | inhibition of SARS-CoV-2 cytopathic effect (100 nM) [%] | inhibition of SARS-CoV-2 cytopathic effect (833.33 nM) [%] | inhibition of SARS-CoV-2 cytopathic effect (10000 nM)
20 | C=C1c2cccc(O)c2C(=O)C2=C(O)[C@]3(O)C(=O)C(C(N)=O)=C(O)[C@@H](N(C)C)[C@@H]3[C@@H](O)[C@H]12 [methacycline] | 1.27 | -0.1 | 1.49 | 0.36 | 2.34%
21 | Cc1cc(Nc2cc(N3CCN(C)CC3)nc(Sc3ccc(NC(=O)C4CC4)cc3)n2)n[nH]1 [tozasertib] | -0.96 | -0.86 | -0.22 | 0.2 | -4.18%
22 | CC(C)(O)CC(=O)O [beta-hydroxy-beta-methylbutyrate] | 3.1 | -2.04 | -6.91 | -3.9 | -3.42%
23 | CN1[C@@H]2C[C@@H](OC(=O)[C@H](CO)c3ccccc3)C[C@H]1[C@@H]1O[C@@H]12 | 1.79 | 1.73 | 1.2 | 1.41 | 0.06%
24 | NC(=O)C1=CN([C@@H]2O[C@H](COP(=O)(O)OP(=O)(O)OC[C@H]3O[C@@H](n4cnc5c(N)ncnc54)[C@H](OP(=O)(O)O)[C@@H]3O)[C@@H](O)[C@H]2O)C=CC1 | 0.75 | 3.17 | 2.16 | 0.8 | -1.27%
25 | CC(=O)Nc1ccc(S(=O)(=O)Nc2ccc([N+](=O)[O-])cc2)cc1 [sulfanitran] | -1.18 | -2.16 | 0.76 | 0.27 | -4.49%
26 | C[C@]1(COc2ccc(N3CCC(Oc4ccc(OC(F)(F)F)cc4)CC3)cc2)Cn2cc([N+](=O)[O-])nc2O1 [delamanid] | -0.82 | 0.01 | -1.12 | 2.83 | 1.84%
27 | CCN(CC)CC1CCCCN1CC(=O)N1c2ccccc2C(=O)Nc2cccnc21 (stereo not given) [otenzepad] | 2.23 | 3.08 | -0.68 | 5.55 | 0.04%
28 | NCCc1c[nH]cn1 [histamine] | -0.66 | 1.36 | 0.17 | 1.23 | 1%
29 | CNC(=O)c1ccc2cc([C@@]3(O)CCn4cncc43)ccc2c1 [orteronel] | 3.23 | 3.01 | 4.35 | 3.1 | 2.53%
30 | CN(C)CCCN1c2ccccc2Sc2ccccc21 [promazine] | 2.47 | -1.16 | 0.93 | 0.57 | -0.38%
31 | NC(=O)c1cc([N+](=O)[O-])cc([N+](=O)[O-])c1 [nitromide] | 0.52 | 1.05 | 1.48 | 0.38 | -0.05%
32 | CC(C)(Cc1c[nH]c2ccc(Cl)cc12)NCCOc1ccccc1OCC1CC1 | 0.45 | -0.91 | 0.78 | -2.24 | -19.4%
33 | CN(CCOP(=O)(O)O)C(=N)N [creatinol-phosphate] | -1.02 | 2.42 | 0.89 | -2.46 | -1.58%
34 | Cc1nc2ccc(NC(=O)Nc3ccnc4cccnc34)cc2o1 | 0.35 | 0.06 | 2.76 | -0.56 | -0.97%
35 | CN1CCN(c2nc3ccccc3nc2Cl)CC1 | -3.46 | -0.96 | -3.46 | 0.73 | 5.89%
36 | COc1ccccc1CC(=N)N1C[C@@H]2C(=O)CCC(c3ccccc3)(c3ccccc3)[C@@H]2C1 | -0.54 | 2.21 | 1.93 | 3.76 | -2.17%
37 | C[C@H](NC[C@H](O)CP(=O)(O)CC1CCCCC1)c1ccc(Cl)c(Cl)c1 | 0.9 | -0.56 | -1.52 | 0.84 | 0.91%
38 | CCOC(=O)c1c(C)n(C)c2ccc(O)cc12 [mecarbinate] | -0.79 | -1.26 | -2.84 | -2.4 | -2.61%
